Source: PubChem
ClpP mod: qHTS Assay for Activators of ClpP | purified B. subtilis ClpP, FRET peptide cleavage, 20 min | Potency, µM (top dose mostly 57.5 µM), for inactives: top-dose activity change, negative = active | 340,000 tested, 1.9% active | ATP-dependent Clp protease proteolytic subunit (Bacillus subtilis (strain 168)), P80244; active = well fitted falling curve with a large enough effect; inconclusive = small, poorly fitted or top-dose-only effect; inactive = no such curve, though single readings can be large or run the other way; note: potency is the fitted concentration of half-maximal effect; the source files actives as falling curves though it sought activators and does not explain the sign; nearly all actives have a fitted effect of over 65% in size
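ClpP 10 microg/mL final, pH 8 Tris/KCl buffer with BSA, glycerol, Tween-20; compound pinned in; FRET-FV substrate; RT 20 min; Ex320/Em430; ΔFRET vs ADEP 5.8 microM, DMSO, no enzyme.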
hERG WT inh: blocks the wildtype human KCNH2 potassium channel; U2OS, BacMam KCNH2, thallium flux FluxOr; hits give low values; AID 720551; activity change, % at 1.84 µM; Q12809; 340,000 tested, 0.37% active;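 active = maximum activity change below -70%; inconclusive = maximum activity change between -70% and -50%; inactive = maximum activity change above -50%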; note: % is set by controls: 0 for no effect and ±100 for the full control effect
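U2OS cells transduced with wild-type KCNH2 virus are loaded with FluxOr dye for 45 min, and thallium flux is measured in kinetic reads before and after stimulation buffer. Rate constants are normalized to DMSO controls.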
Chronic BCR inh: inhibitors of chronic active B-cell receptor signaling; ABC-DLBCL IkBa-CBG/CBR reporter, luminescence ratio, 4 h; AID 493014; 340,000 tested, 0.05% active; Potency, µM (titrated, usually from 46.1 µM), for inactives: at the top dose activity change, negative = inhibition, hits mostly inhibitors; active = well fitted inhibition curve with a large enough effect in the signal ratio, with a control signal flat, not every such curve was filed as active; inconclusive = small, poorly fitted or top-dose-only effect, or effect the other way, or a change in a side signal; the % refers to the signal ratio;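 note: potency is the fitted concentration of half-maximal effect; plate controls were basal doxycycline-induced cells for no effect and cells given 10 µM MG132 for full effect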
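Compounds up to 46 uM were incubated four hours with TMD8 cells whose green CBG68 luciferase is fused to IkappaBalpha; red CBR luminescence normalised the signal, and concentration-effect curves were fitted to fusion, red and ratio data.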
KCNH2 3.1 inh: blocks the human KCNH2 3.1 channel isoform; U2OS KCNH2 3.1, thallium flux FluxOr; hits give low values; activity change, % (tested at about 1.8 µM); 340,000 tested, 0.95% active; AID 720553;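 active = maximum activity change below -70%; inconclusive = maximum activity change from -70% to -50%; inactive = maximum activity change above -50%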;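 note: thallium influx rate constant from kinetic fluorescence after stimulation buffer; % is set by controls: 0 for no effect and ±100 for the full control effect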
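Virally transduced U2OS (3.1 isoform, 4 h infection in dark at RT) → overnight 37 C → FluxOr + Red40 in HBSS/HEPES, 45 min → stimulation buffer, 2 min kinetic read → rate constant vs DMSO controls.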
LDHA block: inhibitors of human lactate dehydrogenase A; P00338; purified LDHA, NADH/diaphorase-resazurin fluorescence; hits give low values; activity change, % (values are at about 110 or 230 µM); 480,000 tested, 0.15% active; in the data active = activity change below about -30%; inconclusive = mostly about -25% to -30%;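 note: plate controls were DMSO wells for no effect and wells without enzyme for full effect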
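Human LDH5 at 2 nM final in Tris HCl pH 7.4 with 0.06 mM NADH and 0.2 mM pyruvate, reacted 5 minutes at room temperature. Remaining NADH coupled via diaphorase/resazurin; resorufin fluorescence read at 0 and 20 minutes, normalized to enzyme-free and DMSO wells.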
12-LOX inh: inhibitors of human 12S-lipoxygenase ALOX12. P18054. purified 12hLO, xylenol orange hydroperoxide absorbance. Potency, µM (doses to about 108 µM), inactives show at the highest dose activity change, negative = inhibition, actives largely listed as inhibitors. 580,000 tested, 1.1% active. AID 1671190; active = well fitted inhibition curve with a large enough effect; inconclusive = small, poorly fitted or top-dose-only effect, or another doubt; inactive = no such curve, though single readings can be large or run the other way; note: potency is the fitted concentration of half-maximal effect; % is set by controls: 0 for no effect and ±100 for the full control effect
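Purified human 12hLO (150 nM final) in 25 mM Hepes, 0.01% Triton X-100, pH 7.0 was preincubated 15 min at room temperature with compound. Then 40 uM arachidonic acid was added, 30 min. Hydroperoxide was read by Fe-XO absorbance ratio 573/405 nm.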
Starred values were filed as active, the others as inactive; [ ] = dose if it differs, or a comment. This is a sample that favours compounds with a hit; in the whole collection about 3% have one here.

What do the screens show for `Cc1cccnc1NC(=S)Nc1ccc(F)cc1F`?
hERG WT inh: -7; Chronic BCR inh: -16%; KCNH2 3.1 inh: 8; LDHA block: -4; 12-LOX inh: 16µM*

How did O=C(NC12CC3CC(CC(C3)C1)C2)c1ccc(-c2ccc(Cl)cc2)o1 do in these assays?
ClpP mod: 32µM*; hERG WT inh: -1; Chronic BCR inh: inconclusive; KCNH2 3.1 inh: 9; LDHA block: -12; 12-LOX inh: -14%

Results for Cc1c(Cl)cccc1Nc1nnc(SCC(=O)Nc2ccnn2C2CCCC2)s1 ?
LDHA block: 2; 12-LOX inh: -6%

Results for O=C(CCc1c[nH]c2ccccc12)Nc1ccc(F)c(Cl)c1 ?
LDHA block: 0; 12-LOX inh: inconclusive

How did COc1ccc(-c2ccnc3nc(N4CCOCC4)nn23)cc1 do in these assays?
ClpP mod: 16µM*; hERG WT inh: -4; Chronic BCR inh: 8%; KCNH2 3.1 inh: -108*; LDHA block: -2; 12-LOX inh: 0%

Results for Nc1ccccc1Nc1c(F)c(F)nc(F)c1Cl ?
ClpP mod: 0%; hERG WT inh: 2; Chronic BCR inh: 3%; KCNH2 3.1 inh: -72*; LDHA block: 0; 12-LOX inh: -1%

What do the screens show for `O=C(NCc1ccc(F)cc1)C1CN(c2cccc(Cl)c2)C(=O)N1` (stereo not given)?
12-LOX inh: 31%[176 µM]

How did CS(=O)(=O)N1CCN(C(=O)CNc2cc(Cl)ccc2F)CC1 do in these assays?
LDHA block: 3; 12-LOX inh: 6%

What do the screens show for `CC1=C/C(=N\NC(=S)NCCc2ccccc2)CC(C)(C)C1`?
hERG WT inh: 3; Chronic BCR inh: inconclusive; KCNH2 3.1 inh: -1; LDHA block: -12; 12-LOX inh: 4.5µM*

Results for COc1cc(NC(=O)N2CCCC(Cn3cnc4cccnc43)C2)cc(OC)c1 (stereo not given) ?
12-LOX inh: 27%

How did CN1CCN(CCCNC(=O)Cn2c(-c3cccs3)cc3ccccc32)CC1 do in these assays?
ClpP mod: 11µM*; LDHA block: 0; 12-LOX inh: -3%

How did COCCCNC(=O)C(NC(=O)c1cccc(C)c1)C1CCN(C(=O)c2ccc(C)cc2)CC1 (stereo not given) do in these assays?
12-LOX inh: 42%

What do the screens show for `CCCC(=O)N(CCN1CCOCC1)c1nc2c(C)ccc(C)c2s1`?
ClpP mod: 0%; hERG WT inh: -6; Chronic BCR inh: -4%; KCNH2 3.1 inh: -85*; LDHA block: 1; 12-LOX inh: -4%

Results for COC(=O)c1cc(Cl)c(NC(=O)/C=C/c2ccc(Cl)cc2)cc1OC ?
ClpP mod: 7%; hERG WT inh: -27; Chronic BCR inh: inconclusive; KCNH2 3.1 inh: -80*; LDHA block: 8; 12-LOX inh: 4%

Results for COc1ccc(-c2ncccc2OC(=O)C23CC4CC(CC(C4)C2)C3)cc1 ?
ClpP mod: 25µM*; hERG WT inh: 2; Chronic BCR inh: inconclusive; KCNH2 3.1 inh: 5; LDHA block: 2; 12-LOX inh: -25%

What do the screens show for `N[C@H](C(=O)O)[C@H](OCc1ccccc1)C(=O)O`?
12-LOX inh: 10%

What do the screens show for `CC(=O)Oc1cccc(C(=O)Nc2ccc3c(c2)C(=O)N(CC2CCCO2)C3=O)c1` (stereo not given)?
ClpP mod: 32µM*; hERG WT inh: -4; Chronic BCR inh: 0%; KCNH2 3.1 inh: -3; LDHA block: -6; 12-LOX inh: 16%

What do the screens show for `Oc1ccc(/C=N/N(c2ccccc2)c2ccccc2)cc1O`?
ClpP mod: -2%; hERG WT inh: -23; Chronic BCR inh: -3%; KCNH2 3.1 inh: -8; LDHA block: -5; 12-LOX inh: 123%

Results for COc1ccccc1N(C)c1cc2c(c3c1ccn3C)C1CCC2C1 (stereo not given) ?
ClpP mod: 32µM*; LDHA block: 6; 12-LOX inh: 40µM*

What do the screens show for `COC(=O)c1cccc(NC(=S)N2CCN(C)CC2)c1`?
ClpP mod: 13µM*; hERG WT inh: 4; Chronic BCR inh: inconclusive; KCNH2 3.1 inh: -8; LDHA block: -2; 12-LOX inh: -13%

Results for Cc1ccc(Cl)cc1NCC(=O)N1CCN(S(C)(=O)=O)CC1 ?
LDHA block: -7; 12-LOX inh: 1%

How did COC(=O)CNS(=O)(=O)c1ccc(C)cc1 do in these assays?
ClpP mod: 1%; hERG WT inh: 1; Chronic BCR inh: -5%; KCNH2 3.1 inh: 4; LDHA block: -5; 12-LOX inh: 0%

How did COc1ccc(S(=O)(=O)N2CCN(c3ncccn3)CC2)cc1OC do in these assays?
ClpP mod: 0%; hERG WT inh: -6; Chronic BCR inh: -8%; KCNH2 3.1 inh: -18; LDHA block: -7; 12-LOX inh: 35µM*

What do the screens show for `CC(C)NC(=S)N(C)C1(c2ccccc2Cl)CCCCC1=O` (stereo not given)?
ClpP mod: 0%; hERG WT inh: -12; Chronic BCR inh: 7%; KCNH2 3.1 inh: -93*; LDHA block: -14; 12-LOX inh: 2%

How did CN(C)CCCn1c(=S)[nH]c2sc3c(c2c1=O)CCCC3 do in these assays?
hERG WT inh: -6; Chronic BCR inh: 1%; KCNH2 3.1 inh: -11; LDHA block: 3; 12-LOX inh: 14µM*

Results for CC(=O)N[C@H]1C[C@@H](c2nc(-c3ccc4c(c3)OCO4)no2)N(C)C1 ?
12-LOX inh: -1%[176 µM]

How did COc1ccc(NC(=O)c2cc(Br)c(O)c(OC)c2)cc1 do in these assays?
LDHA block: -4; 12-LOX inh: -27%

Results for N=c1c(C(=O)NCc2ccco2)cc2c(=O)n3ccccc3nc2n1Cc1ccccc1 ?
ClpP mod: 18µM*; hERG WT inh: -8; Chronic BCR inh: 15%; KCNH2 3.1 inh: -12; LDHA block: 4; 12-LOX inh: 64%
